Source: PubChem (National Center for Advancing Translational Sciences (NCATS))
Shown are actives, neighbours in structure and some others; about 4% of the full set was active somewhere.
NTMT1 inh = blocks human N-terminal methyltransferase 1 activity. Q9BV86. NTMT1 MTase-Glo SAH luminescence, purified enzyme. Potency, µM (top dose mostly 114 µM), for the others: at the highest dose activity change, negative = inhibition, actives largely listed as inhibitors. 59,000 tested, 2.5% active;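 note: potency is the fitted concentration of half-maximal effect; plate controls were DMSO vehicle for no effect and no enzyme for full effect; nearly all actives have a fitted effect of over 65% in size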
GALC G270D up = raises human GALC G270D mutant activity in cells | P54803 | 145M-Twi-hGALC-G270D cells (Twitcher mouse brain line with human GALC G270D), HMU-beta-Gal fluorescence, 48 h | Potency, µM (series often up to 57.5 µM), actives largely listed as activators | 45,000 tested, 0.1% active; note: potency is the fitted concentration of half-maximal effect; 0% is about no effect; nearly all actives have a fitted effect of over 65% in size
Target sequence (P54803 whole entry G286D): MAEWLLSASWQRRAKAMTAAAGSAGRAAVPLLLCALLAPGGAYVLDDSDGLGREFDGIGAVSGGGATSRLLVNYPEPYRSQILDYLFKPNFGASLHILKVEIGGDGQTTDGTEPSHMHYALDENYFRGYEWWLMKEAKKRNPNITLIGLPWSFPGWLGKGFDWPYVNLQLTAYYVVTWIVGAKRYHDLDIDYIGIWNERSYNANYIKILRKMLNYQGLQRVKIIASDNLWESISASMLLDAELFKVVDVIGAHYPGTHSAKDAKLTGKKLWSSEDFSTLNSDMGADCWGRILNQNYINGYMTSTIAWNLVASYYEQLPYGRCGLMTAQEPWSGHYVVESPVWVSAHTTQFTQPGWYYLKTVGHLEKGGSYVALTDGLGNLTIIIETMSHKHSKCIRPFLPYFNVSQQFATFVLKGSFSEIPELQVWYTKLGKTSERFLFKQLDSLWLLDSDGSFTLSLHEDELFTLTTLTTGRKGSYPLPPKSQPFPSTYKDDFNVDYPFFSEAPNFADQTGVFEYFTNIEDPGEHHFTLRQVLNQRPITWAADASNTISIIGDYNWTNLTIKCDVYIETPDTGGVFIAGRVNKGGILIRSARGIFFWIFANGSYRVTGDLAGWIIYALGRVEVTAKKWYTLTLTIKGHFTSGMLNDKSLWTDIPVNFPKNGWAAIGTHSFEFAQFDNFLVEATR
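Fluorescence readout: HMU-β-gal cleavage by mutant GALC (0.1 mM final, citrate/phosphate pH 5.2 with 1 mg/mL taurocholate), stopped with carbonate/bicarbonate plus Triton X-100. Cells: murine Twitcher 145M-Twi expressing human G270D GALC; qHTS for activators.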
OvCa metastasis = blocks SKOV3ip1 adhesion and invasion in omental model; SKOV3ip1-GFP adhesion/invasion on 3D omental model, fluorescence; Potency, µM (doses to about 45.8 µM), without a hit: at the highest dose activity change, negative = inhibition, actives largely listed as inhibitors; 46,000 tested, 0.1% active; AID 1963576;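 note: potency is the fitted concentration of half-maximal effect; plate controls were DMSO wells for no effect and tomatine positive control wells for full effect; nearly all actives have a fitted effect of over 65% in size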
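A 3D layer of primary human omental fibroblasts, mesothelial cells, fibronectin and collagen I, grown 48 hr, received SKOV3ip1-GFP cells in serum-free medium plus compounds at 0.36-46 umol/L. After 2 hr RT and 16 hr 37 C, fixed adherent GFP cells were counted; normalized to DMSO and tomatine.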
GPR32 ag = GPR32 (DRV1) agonism, beta-arrestin recruitment; CHO-K1 GPR32 beta-arrestin PathHunter luminescence, 90 min; zero percent set by DMSO-only wells; AID 1346428; 48,000 tested, 2.5% active; activation, % at 76.9 µM;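 active = activation of at least 60% and not above a set upper limit, about 1 call in 100 departs from these limits; inconclusive = activation of 40% to 60%, or above that upper limit; inactive = activation under 40%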; note: 0% is about no effect
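Agonism was scored as beta-arrestin recruitment to ProLink-fused GPR32 in stably transfected CHO-K1 cells, giving a chemiluminescent beta-Gal signal; compounds were incubated 90 min at 37 °C.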
p53null 39C tox = kills p53 null cells at the nonpermissive temperature | H1299 p53-null (neo) cells, 39C, ATPlite viability, 24 h | Potency, µM (doses to about 46.1 µM), for inactives: at the highest dose activity, negative = cell killing, usual class: cytotoxic | 55,000 tested, 0.97% active | AID 904;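 note: potency is the fitted concentration of half-maximal effect; 0% = DMSO only and -100% = full killing by 100 µM tamoxifen; nearly all actives have a fitted effect of over 50% in size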
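Following overnight plating at 37C (600 cells/well), H1299-neo or H1299-p53A138V cells are dosed up to 46 uM. Incubation lasts 24 hr at 39C before ATP detection.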
p53null 32C tox = selectivity test: cytotoxicity in p53 null cells, permissive temperature | H1299-neo p53 null cells, ATP luminescence, 24 h, 32C | Potency, µM (top dose mostly 46.1 µM), for the others: top-dose activity change, negative = cytotoxicity, hits mostly cytotoxic | 55,000 tested, 0.62% active;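 note: potency is the fitted concentration of half-maximal effect; 0% = DMSO only and -100% = full killing by 100 µM tamoxifen; nearly all actives have a fitted effect of over 55% in size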
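AC50 values derive from Hill modelling of qHTS concentration-response data (up to 46 uM) in H1299-neo cells. Cells were treated 24 h at 32C following overnight attachment at 37C; viability was read as cellular ATP.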
Active calls of the source: *; ! = not confirmed by another sample; [ ] = another dose, or the depositor's remark. Unless noted, calls come from the whole dose curve; as a rule, active = well fitted curve in the direction sought with a large enough effect; inconclusive = small, poorly fitted or top-dose-only effect, or another doubt; inactive = no such curve, though single readings can be large; an effect the other way counts as inactive or inconclusive.

For CCNCCc1ccc(CN(CC)c2cc(OC)ccc2[C@@H]2CCc3cc(O)ccc3C2)cc1 the results were NTMT1 inh 45µM*.
Screening Cc1c(C(=O)N(C)CC2CCCO2)[nH]c2c1C(=O)CC(c1ccco1)C2 (stereo unspecified) returned NTMT1 inh -14%.
Cc1ccc(-c2cc(C(=O)Nc3ccncc3)c3ccccc3n2)cc1C was read as NTMT1 inh 0%.
`CC1CCCCN1c1nc(-c2ccc(C(C)(C)C)cc2)nc2ccccc12` (stereo unspecified) gave NTMT1 inh 7%, GALC G270D up inactive, OvCa metastasis inactive, GPR32 ag -23, p53null 39C tox 16µM* and p53null 32C tox 13µM*.
For O=C1c2ccccc2C(=O)C1(c1ccccc1)N1CCN(c2cccc(C(F)(F)F)c2)CC1 the results were NTMT1 inh 7%, GALC G270D up inactive, OvCa metastasis -20%, GPR32 ag -22, p53null 39C tox 10% and p53null 32C tox -4%.
Cc1cc(C)cc(NS(=O)(=O)c2ccc3[nH]cc(C(=O)NCCc4ccccc4)c(=O)c3c2)c1 was read as NTMT1 inh 1%, GALC G270D up inactive, OvCa metastasis -4%, GPR32 ag 79*, p53null 39C tox -18% and p53null 32C tox -7%.
`COc1ccc(COc2ccc(-c3nc4ccccc4[nH]3)cc2)cc1OC` gave NTMT1 inh 10%.
For COc1ccc(-c2cc(C(=O)N3CCN(c4ccccc4OC)CC3)c3cc(C(C)C)ccc3n2)cc1 the results were NTMT1 inh 7%, GALC G270D up inactive, OvCa metastasis -3%, GPR32 ag 4, p53null 39C tox 20% and p53null 32C tox 4%.
For CN1CCC[C@@H]1c1cccnc1 the results were NTMT1 inh 16µM*, GALC G270D up inactive and GPR32 ag 0.
Screening CCCN(CCC)c1ccc(C2N=C(N)Nc3nc4ccccc4n32)cc1 (stereo unspecified) returned NTMT1 inh -20%, GALC G270D up inactive, OvCa metastasis inconclusive, GPR32 ag -17, p53null 39C tox 3.2µM* and p53null 32C tox inconclusive.
`CC(C)=CC[C@@H](O)C1=CC(=O)c2c(O)ccc(O)c2C1=O` gave NTMT1 inh 50µM*! and OvCa metastasis 8%.
Cc1c(Cl)cccc1Nc1ccccc1C(=O)O was read as NTMT1 inh inconclusive, GALC G270D up inactive and GPR32 ag inconclusive.
For Cc1nn(-c2ccccc2)c2sc(C(=O)Nc3cccc(O)c3)cc12 the results were NTMT1 inh -13%, GALC G270D up inactive, OvCa metastasis inactive, GPR32 ag inconclusive, p53null 39C tox 25µM* and p53null 32C tox 10%.
Cc1cc(N2CCOCC2)cc2[nH]c(-c3c(NCC(O)c4cccc(Cl)c4)cc[nH]c3=O)nc12 (stereo unspecified) was read as NTMT1 inh 0%.
`CSc1ccc(/C=C/c2nc3ccccc3n2S(=O)(=O)c2cccc(Cl)c2)cc1` gave NTMT1 inh 6.3µM*, GALC G270D up inactive, OvCa metastasis inconclusive, GPR32 ag -8, p53null 39C tox 4µM* and p53null 32C tox 3.2µM*.
Screening Cc1ccccc1Nc1c(-c2cccnc2)nc2cccc(C)n12 returned NTMT1 inh -7%, GALC G270D up inactive, OvCa metastasis inconclusive, GPR32 ag 0, p53null 39C tox -20% and p53null 32C tox 2%.
For O=C(O)Cc1nn(Cc2nc3cc(C(F)(F)F)ccc3s2)c(=O)c2nccnc12 the results were NTMT1 inh 11%[57.5 µM].
